Several values for one entry are separate records, joined by “and”; a condition that tells them apart may be missing. Equal values may be shown once. Results filed as inconclusive are left out. Where a structure was tested more than once in an assay, its records may differ in their call. Activity calls are given as the source filed them. The call rests on the fitted dose curve; in most records, active means well fitted cell-killing curve with a large enough effect in the repeat runs; inconclusive means weak or mixed curves; inactive means no such curve, though single readings can be large or run the other way.
Assay: qHTS assay to identify small molecule agonists of the peroxisome proliferator-activated receptor delta (PPARd) signaling pathway - cell viability counter screen (AID 743211); further: nearly all actives have a fitted effect of over 55% in size
Settings: PPARd-bla HEK293H viability, CellTiter-Glo luminescence, 17 h; series mostly up to 62.6 µM
Description: U.S. Tox21 Program National Center for Advancing Translational Sciences [NCATS] NIH Chemical Genomics Center [NCGC] U.S. Environmental Protection Agency [EPA] National Institutes of Environmental Health Sciences [NIEHS] National Toxicology Program [NTP] U.S. Food and Drug Administration [FDA] Tox21 Assay Overview: The peroxisome proliferator-activated receptors (PPARs) are lipid-activated transcription factors of the nuclear receptor superfamily with three distinct subtypes namely PPAR alpha, PPAR delta (PPARd) and PPAR gamma. All these subtypes heterodimerizes with Retinoid X receptor (RXR) and have different physiological functions. […] To identify the compounds that activate PPAR-delta signaling, GeneBLAzer PPAR delta UAS-bla HEK293H cell line (Invitrogen, Carlsbad, CA, USA) containing a beta-lactamase reporter gene under the control of an Upstream Activator Sequence (UAS) was used to screen the Tox21 compound library. The cytotoxicity of the Tox21 compound library against the PPARd-bla cell line was tested in parallel by measuring the cell viability using CellTiter-Glo assay (Promega, Madison, WI) in the same wells.
Tox21 Assay Protocol Summary: PPARd-bla cells were dispensed at 3000 cells/6uL/well in 1536-well black wall/clear bottom plates using a Multidrop Combi (Thermo Fisher Scientific, Waltham, MA) dispenser. After the assay plates were incubated at 37 C and 5% CO2 for 5 h, 23 nL of compounds dissolved in DMSO, positive controls or DMSO only was transferred to the assay plate by a Pintool station (Kalypsys, San Diego, CA). The assay plates were incubated at 37C for 17 h. After 1 uL of LiveBLAzerTM B/G FRET substrate was added using a Bioraptr Flying Reagent Dispenser (FRD) workstation (Beckman Coulter, Indianapolis, IN, USA), the plates were incubated at room temperature for 2 h, and fluorescence intensity was measured by an Envision plate reader (PerkinElmer, Shelton, CT). For cell viability readout that measures cytotoxicity, 3 ul/well of CellTiter-Glo reagent was added into the assay plates using a Bioraptr FRD. After 30 min incubation at room temperature, the luminescence intensity in the plates was measured using a ViewLux plate reader (PerkinElmer).
Potency means the concentration at half of the fitted maximal effect.

Row | Compound | Potency
1 | Oc1cccc(-c2c3nc(c(-c4cccc(O)c4)c4ccc([nH]4)c(-c4cccc(O)c4)c4nc(c(-c5cccc(O)c5)c5ccc2[nH]5)CC4)C=C3)c1 | 13.3 µM (active)
2 | O=C1C=CC(=O)N1c1ccc(Cc2ccc(N3C(=O)C=CC3=O)cc2)cc1 | 38.9 µM (active)
3 | CCCCCCCCCCCCc1ccc(O)cc1 | 24.5 µM (active)
4 | Cc1oc(-c2ccccc2)nc1CCC(=O)c1ccc(CC2SC(=O)NC2=O)cc1 (stereo not given) | inactive
5 | Oc1ccc(C2(c3ccc(O)cc3)CC3CC2C2CCCC32)cc1 (stereo not given) | 14.9 µM (active)
6 | CCCN(CCC)C(=O)C(CCC(=O)OCCCN1CCN(CCOC(=O)Cc2c(C)n(C(=O)c3ccc(Cl)cc3)c3ccc(OC)cc23)CC1)NC(=O)c1ccccc1 (stereo not given) | 23.7 µM (active)
7 | Fc1ccc([C@@H]2CCNC[C@H]2COc2ccc3c(c2)OCO3)cc1 | 13.3 µM (active)
8 | COc1cc(/C=C/C(=O)O[C@H]2CC[C@]34C[C@]35CC[C@]3(C)[C@@H]([C@H](C)CCC=C(C)C)CC[C@@]3(C)[C@@H]5CC[C@H]4C2(C)C)ccc1O | inactive
9 | C[C@@H](NCCCc1cccc(C(F)(F)F)c1)c1cccc2ccccc12 | 11.9 µM (active)
10 | CCOC(=O)c1nc(C(Cl)(Cl)Cl)n(-c2ccc(Cl)cc2Cl)n1 | 54.9 µM (active)
11 | CN(C)[C@@H]1C(=O)C(C(N)=O)=C(O)[C@@]2(O)C(=O)C3=C(O)c4c(O)cccc4C[C@H]3C[C@@H]12 | inactive
12 | O=C1c2c(O)ccc(Nc3ccc(CCO)cc3)c2C(=O)c2c([N+](=O)[O-])ccc(O)c21 | inactive
13 | Cc1ccc(O)c(C(C)(C)C)c1 | 21.8 µM (active) and inactive
14 | [Cl][Bi]([Cl])([c]1ccccc1)([c]1ccccc1)[c]1ccccc1 | 5.46 µM (active)
15 | CCC(C)(C)C1CCCCC1OC(C)=O (stereo not given) | inactive
16 | C=CC(=O)OCC(CO)(COC(=O)C=C)COC(=O)C=C | 6.94 µM (active) and 11 µM (active)
17 | CCCCCCCCS(=O)C(C)Cc1ccc2c(c1)OCO2 (stereo not given) | 50 µM (active)
18 | CCCCC(CC)CN=C(N)NC(N)=NCCCCCCN=C(N)NC(N)=NCC(CC)CCCC (stereo not given) | 6.68 µM (active)
19 | CCCCCCCCNC(C)C(O)c1ccc(SC(C)C)cc1 (stereo not given) | 9.44 µM (active)
20 | O=S1(=O)CC(Cl)(Cl)C(Cl)(Cl)C1 | 3.09 µM (active)

Row | Compound | Potency
21 | O=C(c1ccc(O)cc1O)c1ccc(O)cc1O | inactive
22 | O=[N+]([O-])c1ccccc1Nc1ccccc1 | inactive
23 | CCN(CC)CCCC(C)Nc1c2ccc(Cl)cc2nc2ccc(OC)cc12 (stereo not given) | 11.9 µM (active)
24 | C[C@H]1[C@H]2CC[C@H]3[C@@H]4CC=C5C[C@@H](N(C)C)CC[C@]5(C)[C@H]4CC[C@]23CN1C | inactive
25 | Cc1cc(O)c(Cl)c(C)c1Cl | 43.6 µM (active)
26 | CCCCCCCCOc1ccccc1C(=O)Nc1ccc(C(=O)OCC[N+](C)(CC)CC)cc1 | 26.6 µM (active)
27 | NC(=O)CC[C@@H]1NC(=O)[C@H](Cc2ccccc2)NC(=O)[C@H](Cc2ccc(O)cc2)NC(=O)CCSSC[C@@H](C(=O)N2CCC[C@H]2C(=O)N[C@@H](CCCN=C(N)N)C(=O)NCC(N)=O)NC(=O)[C@H](CC(N)=O)NC1=O | inactive
28 | C=C(C)C(=O)OCC(O)COc1ccc(C(C)(C)c2ccc(OCC(O)COC(=O)C(=C)C)cc2)cc1 (stereo not given) | 54.9 µM (active)
29 | On1ccccc1=S | 0.385 µM (active)
30 | CCCC(c1cc(C(C)(C)C)c(O)cc1C)c1cc(C(C)(C)C)c(O)cc1C | 11.1 µM (active)
31 | Cc1cccc(S(=O)(=O)O)c1C | inactive
32 | COC(=O)C1=C(C)NC(C)=C(C(=O)OCCc2ccc(N3CCN(C(c4ccccc4)c4ccccc4)CC3)cc2)C1c1cccc([N+](=O)[O-])c1 (stereo not given) | inactive
33 | CCC1=C[C@@H]2CN(C1)Cc1c([nH]c3ccccc13)[C@@](C(=O)OC)(c1cc3c(cc1OC)N(C)[C@H]1[C@@](O)(C(=O)OC)[C@H](OC(C)=O)[C@]4(CC)C=CCN5CC[C@]31[C@@H]54)C2 | 29.8 µM (active)
34 | CC(C)=CCOc1ccc(/C=C/C(=O)c2ccc(OCC=C(C)C)cc2OCC(=O)O)cc1 | 29.8 µM (active)
35 | COCCCC/C(=N\OCCN)c1ccc(C(F)(F)F)cc1 | 23.7 µM (active)
36 | Cc1onc(-c2ccccc2Cl)c1C(=O)N[C@@H]1C(=O)N2[C@@H]1SC(C)(C)[C@@H]2C(=O)O | inactive
37 | Clc1ccc2cc3ccccc3cc2c1 | inactive
38 | C/C=C(\C)C(=O)OCc1ccccc1 | inactive
39 | Nc1c2ccccc2nc2ccccc12 | inactive
40 | CCCCCCCC[N+](CCCCCCCC)(CCCCCCCC)CCCCCCCC | 6.15 µM (active)

Source: PubChem BioAssay (Tox21)
